Assay outcomes: PubChem, National Center for Advancing Translational Sciences (NCATS)
The list is not random: actives were taken first. Their share in the collection is about 10%.
ALDH1A1 inh: blocks purified human ALDH1A1 activity; P00352; Purified ALDH1A1, NADH fluorescence, propionaldehyde substrate; Potency, µM (doses to about 75.3 µM), inactives show top-dose activity, negative = inhibition, actives largely listed as inhibitors; hit rate 7.3% among 220,000; AID 1030;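 further: potency means the concentration at half of the fitted maximal effect; plate controls were no enzyme wells and a reference inhibitor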
Lamin A splicing: modulators of lamin A splicing | HeLa LMNA splicing GFP/RFP minigene ratio, 48 h | Potency, µM (top dose mostly 46.1 µM), for inactives: at the highest dose ratio change, negative = inhibition, actives largely listed as inhibitors | hit rate 0.01% among 200,000 | AID 1487; active means well fitted inhibition curve with a large enough effect in the signal ratio, with a control signal flat, not every such curve was filed as active; inconclusive means small, poorly fitted or top-dose-only effect, or effect the other way, or a change in a side signal; the % refers to the signal ratio; further: potency means the concentration at half of the fitted maximal effect
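S3 HeLa cells stably expressing lamin A-EGFP splicing minigene plus DsRed2, 600 cells/well, 48 h compound exposure at 37C. Laser-scanning cytometry; analysed as GFP (500-530 nm)/RFP (575-640 nm) total intensity ratio; 0.5% DMSO vehicle.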
PNC inhibitor: blocks assembly of the perinucleolar compartment | activity change (PNC), negative = inhibition, % at 10 µM | PC3M PTB-GFP, PNC prevalence imaging, 16 h; hits give low values | hit rate 3.1% among 140,000;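 active means readout at or below -70, meaning at least 70% loss of cells showing the perinucleolar compartment, a nuclear body marking cancer cells; inconclusive means readout between -30 and a set limit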;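 further: plate controls were DMSO wells for no effect and camptothecin positive control wells for full effect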
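Read-out is percentage of cells bearing a perinucleolar compartment, from automated 20x imaging of fixed, Hoechst-stained PC3M PTB-GFP cells. Cells were seeded 4 h, then exposed 16 h to compound (23 nl of library stock) in duplicate plates.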
HPGD block: HPGD (human) dehydrogenase inhibition; P15428; purified HPGD, NADH fluorescence kinetic, PGE2 substrate; hit rate 4.3% among 150,000; Potency, µM, for the others: top-dose activity change, negative = inhibition, usual class: inhibitors; AID 894; further: potency means the concentration at half of the fitted maximal effect
Target sequence (P15428 whole entry, looked up): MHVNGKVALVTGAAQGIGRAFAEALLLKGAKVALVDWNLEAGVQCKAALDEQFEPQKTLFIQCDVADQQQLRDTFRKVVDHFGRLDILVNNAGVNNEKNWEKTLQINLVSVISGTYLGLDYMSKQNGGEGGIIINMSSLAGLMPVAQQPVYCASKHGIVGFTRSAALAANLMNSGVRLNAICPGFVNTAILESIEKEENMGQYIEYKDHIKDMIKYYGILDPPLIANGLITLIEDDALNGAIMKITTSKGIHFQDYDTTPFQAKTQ
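20 nM HPGD preincubated 15 min at room temperature with compound in 50 mM Tris-HCl pH 8, 0.01% Tween 20. Started with 1 mM NAD+ and 30 uM prostaglandin E2; NADH fluorescence (360/450 nm) read 5 times over 30-s intervals, last minus first.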
Luc counter: Kinase-Glo luciferase inhibition (counter-screen). Kinase-Glo luciferase, ATP luminescence, 8 min. Potency, µM (series often up to 38.3 µM), for the others: at the highest dose activity change, negative = inhibition, actives largely listed as inhibitors. hit rate 0.28% among 200,000. AID 1379; active means well fitted inhibition curve with a large enough effect; inconclusive means small, poorly fitted or top-dose-only effect; further: potency means the concentration at half of the fitted maximal effect; nearly all actives have a fitted effect of over 60% in size
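Recombinant Kinase-Glo luciferase, 10 uM ATP (linear range), luciferin; imidazole pH 7.2 / KCl / MgCl2 / Tween / BSA buffer; 8 min RT; luminescence.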
An asterisk follows results filed as active; ? = inconclusive; . = no result given; ! = not active in a repeat; [ ] = another dose, or the depositor's remark. Unless noted, the call rests on the fitted dose curve; in most records, active means well fitted inhibition curve with a large enough effect (not every such curve was filed as active); inconclusive means small, poorly fitted or top-dose-only effect, or another doubt; inactive means no such curve, though single readings can be large or run the other way. Unless noted, on the % scale 0 is the no-effect control and ±100 the full control effect.

SMILES	ALDH1A1 inh	Lamin A splicing	PNC inhibitor	HPGD block	Luc counter
O=c1[nH]c2ccc(Cl)cc2c(O)c1-c1ccccc1	5.5%	-0.7%	?	-8.7%	-7.2%
O=C1/C(=C/c2cccnc2)Oc2cc(OS(=O)(=O)c3ccc(F)cc3)ccc21	8.91µM*	-8.2%	13.9	15.8µM*	-1.8%
CC(C)Oc1ccc2c(=O)c3cc(C(=O)O)ccc3oc2c1	?	.	.	?	3.1%
Cc1ccc(C(=O)Oc2oc(-c3ccco3)nc2C=Nc2ccc(Cl)cc2)cc1	?	-8.6%	19.2	6.31µM*	-3.4%
Cc1ccc(S(=O)(=O)n2cnc3cc([N+](=O)[O-])ccc32)cc1C	4.2%	11.5%	-0.8	-0.1%	-1.3%
O=C(CC(Nc1cccc(Cl)c1Cl)C(=O)O)c1ccccc1 (centres undefined)	0.355µM*	.	.	.	2.1%
Cc1ccc(NC(=O)Cn2cc(C(=O)c3ccco3)c3ccccc32)cc1	.	7.8%[46 µM]	.	.	.
Cc1onc(-c2ccccc2)c1C(=O)Nc1sc2c(c1C#N)CCC2	?	?	25.5	?	-1.0%
COCCNC(=O)C1(C)Oc2ccccc2NC1=O (centres undefined)	6.9%	0.2%	-6.9	-0.4%	14.1%
CCOC(=O)C1=NNC2C(=O)N(C3CCCCC3)C(=O)C12 (centres undefined)	12.6µM*	0.9%	-11.0	-4.9%	-3.1%
Cc1cccc(NC(=O)c2ccc3nc(CCc4ccccc4)oc3c2)c1C	.	-12.3%[46 µM]	.	.	.
O=C(CN1C(=O)c2ccccc2C1=O)NN1C(=O)c2ccccc2C1=O	2.82µM*	-5.6%	-16.6	-26.4%	-3.5%
O=C(CSc1ccc(-c2ccc(F)cc2)nn1)N1CCCCC1	-11.8%	7.3%	-7.2	15.8µM*	4.1%
O=C(Nc1nccs1)c1ccc(-c2ccc([N+](=O)[O-])cc2)o1	22.4µM*	?	.	.	-5.0%
O=C(NCC(c1cccs1)S(=O)(=O)c1cccs1)c1cccc(F)c1 (centres undefined)	.	16.1%[46 µM]	.	.	.
CC(=O)Nc1ccc(OCC(O)CNC2CCCC2)cc1 (centres undefined)	17.8µM*	?	14.4	-9.5%	3.6%
COc1ccc(-n2nc3c(c2NC(=O)C24CC5CC(CC(C5)C2)C4)CS(=O)C3)cc1 (centres undefined)	2.82µM*	-6.2%	-24.7	-3.0%	0.5%
Cc1cc(C(=O)NCC(=O)OCC(=O)Nc2ccc(OC(F)F)cc2)ccc1[N+](=O)[O-]	3.16µM*	9.7%	-6.6	-26.6%	1.0%
COc1ccccc1NC(=O)Cn1cnc2c(cnn2-c2ccccc2)c1=O	-5.3%	?	-15.2	-12.5%	-2.4%
Cc1cccc(-n2c(-c3csc(C)c3C)n[nH]c2=S)c1	-13.2%	3.8%	15.8	10µM*	-4.2%
CCN(CC)c1ccc(/C=N/NC(=O)OC)c(O)c1	?	-0.2%	?	?	-4.2%
O=C(CCl)Nc1cccn2ncnc12	3.16µM*	-10.1%	46.4	-5.3%	-8.6%
Nc1nc2c(c(=O)[nH]1)N(C=O)C(CNc1ccc(C(=O)NC(CCC(=O)O)C(=O)O)cc1)CN2 (centres undefined)	0.1%	.	.	-12.8%	-7.2%
O=C(c1cc(-c2ccccn2)nc2c(Cl)cccc12)N1CCN(S(=O)(=O)c2ccccc2)CC1	15.8µM*	-2.9%	49.4	-15.6%	2.2%
CCN1/C(=C2\C(=O)N(C)C(=S)N2C)C=Cc2cc(OC)ccc21	?	0.2%	-14.0	-16.8%	-19.1%
SMILES	ALDH1A1 inh	Lamin A splicing	PNC inhibitor	HPGD block	Luc counter
C=C(C)C1CC[C@]2(CO)CC[C@@]3(C)[C@H](CCC4[C@@]5(C)CCC(O)C(C)(C)C5CC[C@@]43C)C12 (some centres undefined)	8.6%	?	.	-7.8%	-2.9%
CCn1c2ccccc2c2cc(NC(=O)c3ccc(Br)o3)ccc21	2.24µM*	-3.4%	?	4.47µM*	-2.2%
O=C(Cc1n[nH]c(=O)c2ccccc12)Nc1ccc(-c2nnc3n2CCCCC3)cc1	15.8µM*	1.5%	45.1	10µM*	2.5%
C=CCC1C=CC(Oc2ccc(OC)cc2)C(COC(=O)c2ccc(Br)cc2)O1 (centres undefined)	-5.0%[13.5 µM]	.	.	.	.
Cc1c(C(=O)Nc2ccc(Br)cc2)cnn1C	15.5%	-14.2%	?	-15.1%	1.9%
COc1ccc(NC(=S)N2CCN(c3ccccn3)CC2)cc1OC	25.1µM*	?	-115.2*	.	.
COc1ccc(CCNC2CC(=O)N(CCc3ccc(OC)c(OC)c3)C2=O)cc1 (centres undefined)	17.8µM*	15.3%	-17.5	-10.5%	-2.0%
C[n+]1cc[nH]c1SCC(=O)c1ccccc1	25.1µM*	-5.8%	1.3	-7.7%	-25.0%
CCOCCCNC(=O)/C(C#N)=C/c1cc(OC)c(O)c([N+](=O)[O-])c1	12.6µM*	.	.	.	0.7%
